In the library only some 3% were active in any assay of this set; here they are far more common.
Arbovirus anti – arbovirus infection inhibition; arbovirus infection cell-based antiviral screen; inhibition, % at 10 µM; 0.37% of 200,000 active; AID 1251; in the data active = inhibition above about 30%
Mcl1-Noxa inh – disrupts binding of human Mcl-1 to Noxa peptide; TR-FRET Mcl-1/Noxa peptide binding, 2 h; inhibition, % at 21.7 µM; 1.5% of 220,000 active;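 active = compounds that cut the protein-peptide binding signal by more than 50% relative to plate controls in a single-dose test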;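 also: His-tagged Mcl-1 with rhodamine Noxa BH3 peptide and terbium anti-His antibody; 0% = Mcl-1 plus Noxa peptide wells and 100% = peptide-only wells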
14-3-3 Bad inh – disrupts binding of bovine 14-3-3 zeta to phospho-Bad peptide. inhibition, % at 21.7 µM. AID 781. TR-FRET 14-3-3zeta/Dy647-pBad peptide displacement, 1 h. P63103. 0.71% of 220,000 active;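 active = inhibition above about 70%, limit read from the data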;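 also: 0% = full 14-3-3 plus peptide FRET controls and 100% = background without 14-3-3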
Target sequence (P63103 whole entry, looked up): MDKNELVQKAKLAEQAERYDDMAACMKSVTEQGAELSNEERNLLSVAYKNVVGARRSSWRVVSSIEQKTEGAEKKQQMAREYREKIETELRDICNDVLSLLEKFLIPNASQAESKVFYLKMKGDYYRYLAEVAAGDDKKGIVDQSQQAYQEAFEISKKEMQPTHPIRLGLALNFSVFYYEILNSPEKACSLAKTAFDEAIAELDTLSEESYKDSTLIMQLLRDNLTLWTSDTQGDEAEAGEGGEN
Mcl1 Bid PPI – disrupts binding of human Mcl-1 to Bid peptide; Q07820; TR-FRET Mcl-1/Bid-Dy647 peptide binding, 1536-well; inhibition, % at 21.7 µM; 0.97% of 220,000 active; AID 1021;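 active = compounds that cut the binding signal by more than half at the single screening dose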;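 also: His-tagged Mcl-1 with europium anti-His antibody binding Bid BH3 peptide; 0% = Mcl-1 plus peptide wells and 100% = peptide-only wells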
Bim-Mcl-1 – human Bim-Mcl-1 interaction inhibition | Q07820 | Bead-based flow cytometry, Bim peptide-Mcl-1 binding | inhibition, % at 10 µM | 0.1% of 190,000 active | AID 1009; in the data active = inhibition above about 40%;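 also: 0% = no compound tracer wells and 100% = peptide blocker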
* hit, by the source's call; x = no result given; [ ] = another dose, or the depositor's remark.

SMILES	Arbovirus anti	Mcl1-Noxa inh	14-3-3 Bad inh	Mcl1 Bid PPI	Bim-Mcl-1
COc1ccc(-c2cc3nc4ccccc4n3c(N)c2C#N)cc1	x	80.9*	71.3*	71.7*	x
Cc1ccc(C(=O)OCc2nnc(-c3ccccc3)o2)o1	1.4	10.4	10.1	-15.7	-4.0
N#CC1=C(S)N(c2ccccc2)C(c2ccc(-c3cccc(Cl)c3)o2)NC1=O (centres undefined)	-13.5	69.0*	48.4	-29.9	-3.0
Cc1cc(C)nc(NC2=NCCN2C(=S)Nc2ccc(C)c(C)c2)n1	x	-19.7	-14.0	-35.2	x
OCC1OC(n2cnc3ccccc32)CC1O (centres undefined)	x	3.4	1.0	16.2	x
O=C1CNC(=O)N1CC(O)Cn1c2ccccc2c2ccccc21 (centres undefined)	-1.0	0.1	7.7	-9.8	2.0
COc1ccc(-c2cnnc(N/N=C/c3ccc(O)c(O)c3)n2)cc1	-26.3	45.8	3.2	-93.3	-9.0
COc1ccc(C2C(C#N)=C(N)OC3=C2C(=O)CCC3)cc1OC (centres undefined)	2.1	-4.1	-1.1	70.0*	-3.0
O=C1C2C3C=CC(C3=C(c3ccccc3)c3ccccc3)C2C(=O)N1CCO (centres undefined)	1.3	14.0	-11.3	-2.4	-8.0
c1ccc(N2CCN(Cc3ccnc4ccccc34)CC2)cc1	3.3	25.1	71.5*	2.5	-5.0
CN(C)c1ccc(N=C/C=C2/N(C)c3ccccc3C2(C)C)cc1	-23.7	64.1*	-20.3	-69.2	-11.0
CCCN(C(=O)c1cc2c(s1)CCC2)c1c(N)n(Cc2ccccc2)c(=O)[nH]c1=O	x	61.5*	12.4	-24.4	x
CC1C/C(=C/c2ccco2)C(=O)/C(=C/c2ccco2)C1 (centres undefined)	5.2	52.8*	-4.0	-12.8	16.0
O=C(O)CSc1cc(C(=O)c2ccccc2O)cn2c(=O)c3c4c(sc3nc12)CCCC4	x	79.6*	75.0*	50.5*	x
N#Cc1c(NC(=O)CSc2ncnc3sccc23)oc(-c2ccco2)c1-c1ccco1	-1.0	96.9*	-1.1	-34.5	3.0
Cn1c(CSCc2ccc(Cl)cc2)nnc1SCC(=O)Nc1nc2ccccc2s1	11.6	0.6	-6.3	62.0*	-1.0
CN1CCN(c2ccc(Cl)cc2NC(=O)c2ccc(S(=O)(=O)N3CCCCCC3)cc2)CC1	2.1	74.3*	25.3	-44.7	0.0
c1ccc(COc2cccc(CNCc3ccccn3)c2)cc1	4.6	23.8	-0.3	-15.0	-1.0
Clc1ccc(-c2nnc(COc3ncnc4sccc34)o2)cc1	5.2	0.9	-22.5	-20.2	-3.0
O=C(CN(C(=O)c1ccc(Cl)cc1)N1C(=O)C2C3C=CC(C3)C2C1=O)c1cccs1 (centres undefined)	-2.5	9.6	-1.6	-22.1	1.0
CCC(C)(C)n1nnnc1CN(Cc1ccco1)Cc1cc2cc3c(cc2[nH]c1=O)OCO3	3.4	0.9	x	-29.1	-1.0
O=[N+]([O-])c1ccc(/C=N/NC(=S)Nc2ccccc2C(F)(F)F)o1	4.4	40.0	-7.3	-15.4	-2.0
COc1ccc2c(-c3cc4ccc(OCc5ccc(F)cc5)cc4oc3=O)cc(=O)oc2c1	-10.4	-1.8	92.0*[fluorescence artefact?]	55.9*	0.0
CCOc1cc(/C=N/N=C2/NC(=O)C(CC(=O)O)S2)ccc1OCc1ccc(Cl)cc1Cl (centres undefined)	6.5	55.4*	55.4	-56.2	3.0
Cc1cc(N2CCC(C)CC2)nc(NCc2ccccc2)n1	-31.7	18.1	-3.4	1.6	-1.0
SMILES	Arbovirus anti	Mcl1-Noxa inh	14-3-3 Bad inh	Mcl1 Bid PPI	Bim-Mcl-1
Cc1cc(NC(=O)CSc2nc3ccccc3c(=O)n2Cc2ccc(F)cc2)no1	-2.8	-180.3	73.7*	56.7*	-1.0
Cc1ccc(-c2ccc(=O)n(CC(=O)N3CCN(c4cccc(C)c4)C(C)C3)n2)cc1 (centres undefined)	2.5	18.5	4.6	-10.6	-2.0
COc1cc(/C=N/NC(=O)c2ccc([N+](=O)[O-])cc2Cl)cc(Br)c1O	3.2	82.4*	6.3	-42.4	9.0
O=C(N/N=C/c1ccc(N2CCCCC2)o1)c1ccccc1[N+](=O)[O-]	-4.3	31.4	-7.0	-1.3	0.0
Cc1occc1-c1nnc(-c2cc([N+](=O)[O-])cc([N+](=O)[O-])c2)o1	-12.5	0.9	2.0	-41.8	-3.0
CC(=O)Nc1ccc(S(=O)(=O)NC2(C(F)(F)F)N=C(c3ccccc3)NC2=O)cc1 (centres undefined)	13.2	23.7	-9.8	5.6	2.0
O=C(NCCc1ccccc1)N1CCCC(CNS(=O)(=O)Cc2ccccc2)C1 (centres undefined)	4.0	54.3*	-6.5	10.1	0.0

Compound activity (PubChem BioAssay)
